Counter-ions that a name gives are not always drawn.
Legend:
Settings in all cases: treatment time: 24 h
A549-ACTB-RAB5A = assay: phenotypically active (imaging signature differs from DMSO and reproducible) at any of 0.3-9 uM (binary (1 = active, 0 = inactive)); higher = active
Outline: (§1)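 Phenotypic activity depended on meeting both a deviation and a reproducibility criterion. The fifteen gene-edited A549, HepG2 and WPMY1 reporter lines were treated at 0.3, 1, 3 or 9 µM for 24 h, four wells each, then imaged live with features normalised to solvent control wells. Deviation required ≥3 of 4 wells past the 95th percentile of control Euclidean distances, and reproducibility a median replicate Pearson correlation above the 95th percentile of non-replicates.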

A549-CANX-COX4 = assay: as above
Outline: as §1

A549-GM130-SQSTM1 [1] = assay: as above
Outline: as §1

A549-TP53BP1-CLTA = assay: as above
Outline: as §1

A549-TUBA1B-RELA = assay: as above
Outline: as §1

HepG2-ACTB-RAB5A = assay: as above
Outline: as §1

HepG2-CANX-COX4 [2] = assay: as above
Outline: as §1

HepG2-GM130-SQSTM1 = assay: as above
Outline: as §1

HepG2-TP53BP1-CLTA = assay: as above
Outline: as §1

HepG2-TUBA1B-RELA = assay: as above
Outline: as §1

WPMY1-ACTB-RAB5A = assay: as above
Outline: as §1

WPMY1-CANX-COX4 [3] = assay: as above
Outline: as §1

WPMY1-GM130-SQSTM1 [4] = assay: as above
Outline: as §1

WPMY1-TP53BP1-CLTA = assay: as above
Outline: as §1

WPMY1-TUBA1B-RELA = assay: as above
Outline: as §1

A549-GM130-SQSTM1 [5] = assay: lowest phenotypically active concentration; higher = less potent
Outline: as §1

HepG2-CANX-COX4 [6] = assay: as above
Outline: as §1

WPMY1-GM130-SQSTM1 [7] = assay: as above
Outline: as §1

WPMY1-CANX-COX4 [8] = assay: as above
Outline: as §1

Row | SMILES | phenotypically active (A549-ACTB-RAB5A) | phenotypically active (A549-CANX-COX4) | phenotypically active (A549-GM130-SQSTM1 [1]) | phenotypically active (A549-TP53BP1-CLTA) | phenotypically active (A549-TUBA1B-RELA) | phenotypically active (HepG2-ACTB-RAB5A) | phenotypically active (HepG2-CANX-COX4 [2]) | phenotypically active (HepG2-GM130-SQSTM1) | phenotypically active (HepG2-TP53BP1-CLTA) | phenotypically active (HepG2-TUBA1B-RELA) | phenotypically active (WPMY1-ACTB-RAB5A) | phenotypically active (WPMY1-CANX-COX4 [3]) | phenotypically active (WPMY1-GM130-SQSTM1 [4]) | phenotypically active (WPMY1-TP53BP1-CLTA) | phenotypically active (WPMY1-TUBA1B-RELA) | lowest phenotypically active concentration (A549-GM130-SQSTM1 [5]) | lowest phenotypically active concentration (HepG2-CANX-COX4 [6]) | lowest phenotypically active concentration (WPMY1-GM130-SQSTM1 [7]) | lowest phenotypically active concentration (WPMY1-CANX-COX4 [8])
1 | Nc1nnc(Sc2ncc([N+](=O)[O-])s2)s1 | 0 (inactive) | 0 (inactive) | 0 (inactive) | 0 (inactive) | 1 (active) | 0 (inactive) | 0 (inactive) | 0 (inactive) | 0 (inactive) | 0 (inactive) | 0 (inactive) | 0 (inactive) | 0 (inactive) | 0 (inactive) | 0 (inactive) | – | – | – | –
2 | O=c1cc(N2CCOCC2)oc2c1ccc1ccccc12 | 0 (inactive) | 0 (inactive) | 1 (active) | 0 (inactive) | 0 (inactive) | 0 (inactive) | 0 (inactive) | 0 (inactive) | 0 (inactive) | 0 (inactive) | 0 (inactive) | 0 (inactive) | 0 (inactive) | 0 (inactive) | 1 (active) | 3 µM | – | – | –
3 | Cc1ccc(-n2sc3ccccc3c2=O)cc1 | 0 (inactive) | 0 (inactive) | 0 (inactive) | 0 (inactive) | 0 (inactive) | 0 (inactive) | 1 (active) | 1 (active) | 0 (inactive) | 0 (inactive) | 1 (active) | 0 (inactive) | 1 (active) | 0 (inactive) | 0 (inactive) | – | 9 µM | 9 µM | –
4 | O=C(O)COc1ccc(Br)cc1/C=C1\SC(=S)N(Cc2cccnc2)C1=O | 0 (inactive) | 0 (inactive) | 1 (active) | 0 (inactive) | 0 (inactive) | 0 (inactive) | 0 (inactive) | 1 (active) | 0 (inactive) | 0 (inactive) | 0 (inactive) | 0 (inactive) | 1 (active) | 0 (inactive) | 0 (inactive) | 9 µM | – | 3 µM | –
5 | Clc1ccc(C(c2ccc(Cl)cc2)[n+]2ccn(CC(OCc3ccc(Cl)cc3Cl)c3ccc(Cl)cc3Cl)c2)cc1 (stereo unspecified) [Calmidazolium chloride] | 0 (inactive) | 0 (inactive) | 0 (inactive) | 0 (inactive) | 0 (inactive) | 1 (active) | 0 (inactive) | 0 (inactive) | 0 (inactive) | 1 (active) | 0 (inactive) | 1 (active) | 1 (active) | 0 (inactive) | 1 (active) | – | – | 3 µM | 3 µM
6 | O=C(O)[C@H]1CCCC[C@H]1C(=O)N1CCc2ccccc2[C@H]1CN1C(=O)c2ccccc2C1=O | 0 (inactive) | 0 (inactive) | 0 (inactive) | 0 (inactive) | 0 (inactive) | 1 (active) | 0 (inactive) | 1 (active) | 0 (inactive) | 1 (active) | 0 (inactive) | 0 (inactive) | 0 (inactive) | 0 (inactive) | 0 (inactive) | – | – | – | –
7 | CC(C)N(CCCNC(=O)Nc1ccc(C(C)(C)C)cc1)C[C@H]1O[C@@H](n2cc(Br)c3c(N)ncnc32)[C@H](O)[C@@H]1O | 0 (inactive) | 0 (inactive) | 0 (inactive) | 1 (active) | 0 (inactive) | 1 (active) | 1 (active) | 1 (active) | 1 (active) | 1 (active) | 1 (active) | 1 (active) | 1 (active) | 1 (active) | 1 (active) | – | 9 µM | 9 µM | 3 µM
8 | CCCCCCCCCCCCC/C=C/[C@H](O)[C@H](N)CO [D-erythro-Sphingosine (synthetic)] | 0 (inactive) | 0 (inactive) | 1 (active) | 0 (inactive) | 0 (inactive) | 0 (inactive) | 0 (inactive) | 0 (inactive) | 0 (inactive) | 0 (inactive) | 0 (inactive) | 0 (inactive) | 1 (active) | 0 (inactive) | 0 (inactive) | 9 µM | – | 9 µM | –
9 | CO[C@H]1C=CO[C@@]2(C)Oc3c(C)c(O)c4c(O)c(c(/C=N/N5CCN(C)CC5)c(O)c4c3C2=O)NC(=O)C(C)=CC=C[C@H](C)[C@H](O)[C@@H](C)[C@@H](O)[C@@H](C)[C@H](OC(C)=O)[C@@H]1C [Rifampicin] | 0 (inactive) | 0 (inactive) | 1 (active) | 0 (inactive) | 0 (inactive) | 0 (inactive) | 1 (active) | 0 (inactive) | 0 (inactive) | 0 (inactive) | 0 (inactive) | 0 (inactive) | 0 (inactive) | 0 (inactive) | 0 (inactive) | 9 µM | 3 µM | – | –
10 | Cc1cc2c(s1)Nc1ccccc1N=C2N1CCN(C)CC1 [Olanzapine] | 0 (inactive) | 0 (inactive) | 0 (inactive) | 0 (inactive) | 0 (inactive) | 0 (inactive) | 0 (inactive) | 0 (inactive) | 0 (inactive) | 1 (active) | 0 (inactive) | 0 (inactive) | 0 (inactive) | 0 (inactive) | 0 (inactive) | – | – | – | –
11 | Cc1cccc(CCN2CCC(C(=O)c3ccc(NS(C)(=O)=O)cc3)CC2)n1 | 0 (inactive) | 0 (inactive) | 0 (inactive) | 0 (inactive) | 0 (inactive) | 0 (inactive) | 0 (inactive) | 0 (inactive) | 0 (inactive) | 0 (inactive) | 0 (inactive) | 0 (inactive) | 1 (active) | 0 (inactive) | 0 (inactive) | – | – | 3 µM | –
12 | O=C1C=C(O)C(=O)c2ccccc21 [2-Hydroxy-[1,4]naphthoquinone] | 0 (inactive) | 0 (inactive) | 0 (inactive) | 0 (inactive) | 0 (inactive) | 0 (inactive) | 0 (inactive) | 0 (inactive) | 0 (inactive) | 0 (inactive) | 0 (inactive) | 0 (inactive) | 1 (active) | 0 (inactive) | 0 (inactive) | – | – | ≤ 0.3 µM | –
13 | CC(CCc1ccc(O)cc1)NCCc1ccc(O)c(O)c1 (stereo unspecified) [Dobutamine hydrochloride] | 0 (inactive) | 0 (inactive) | 0 (inactive) | 0 (inactive) | 0 (inactive) | 0 (inactive) | 0 (inactive) | 0 (inactive) | 0 (inactive) | 0 (inactive) | 0 (inactive) | 0 (inactive) | 1 (active) | 0 (inactive) | 0 (inactive) | – | – | 3 µM | –
14 | CN/C(=C/[N+](=O)[O-])NCCSCc1csc(CN(C)C)n1 [nizatidine] | 0 (inactive) | 0 (inactive) | 0 (inactive) | 0 (inactive) | 0 (inactive) | 0 (inactive) | 0 (inactive) | 0 (inactive) | 1 (active) | 0 (inactive) | 0 (inactive) | 0 (inactive) | 0 (inactive) | 0 (inactive) | 0 (inactive) | – | – | – | –
15 | CC(C)C(=O)Nc1ccc([N+](=O)[O-])c(C(F)(F)F)c1 [flutamide] | 0 (inactive) | 0 (inactive) | 0 (inactive) | 0 (inactive) | 0 (inactive) | 0 (inactive) | 0 (inactive) | 0 (inactive) | 0 (inactive) | 0 (inactive) | 0 (inactive) | 0 (inactive) | 1 (active) | 0 (inactive) | 0 (inactive) | – | – | 9 µM | –
16 | CCCN[C@H]1CCc2nc(N)sc2C1 [pramipexole] | 0 (inactive) | 0 (inactive) | 0 (inactive) | 0 (inactive) | 0 (inactive) | 0 (inactive) | 0 (inactive) | 0 (inactive) | 0 (inactive) | 0 (inactive) | 0 (inactive) | 0 (inactive) | 1 (active) | 0 (inactive) | 0 (inactive) | – | – | 9 µM | –
17 | O=S(=O)(NCCCCCCc1ccccc1)c1cccc2c(Cl)cccc12 | 0 (inactive) | 0 (inactive) | 0 (inactive) | 0 (inactive) | 0 (inactive) | 0 (inactive) | 0 (inactive) | 0 (inactive) | 0 (inactive) | 1 (active) | 1 (active) | 1 (active) | 0 (inactive) | 0 (inactive) | 0 (inactive) | – | – | – | ≤ 0.3 µM
18 | CN(C)CCCC1(c2ccc(F)cc2)OCc2cc(C#N)ccc21 (stereo unspecified) [citalopram] | 0 (inactive) | 0 (inactive) | 0 (inactive) | 0 (inactive) | 0 (inactive) | 0 (inactive) | 0 (inactive) | 0 (inactive) | 0 (inactive) | 0 (inactive) | 0 (inactive) | 0 (inactive) | 1 (active) | 0 (inactive) | 0 (inactive) | – | – | 9 µM | –
19 | CC(C)C[C@H](NC(=O)OCC1c2ccccc2-c2ccccc21)C(=O)O | 0 (inactive) | 0 (inactive) | 0 (inactive) | 0 (inactive) | 0 (inactive) | 0 (inactive) | 0 (inactive) | 0 (inactive) | 0 (inactive) | 0 (inactive) | 1 (active) | 0 (inactive) | 0 (inactive) | 0 (inactive) | 0 (inactive) | – | – | – | –
20 | Nc1ncnc2c1c(COc1cccc(Cl)c1)nn2C1CCOCC1 | 0 (inactive) | 0 (inactive) | 0 (inactive) | 0 (inactive) | 0 (inactive) | 0 (inactive) | 0 (inactive) | 0 (inactive) | 1 (active) | 0 (inactive) | 0 (inactive) | 0 (inactive) | 0 (inactive) | 0 (inactive) | 0 (inactive) | – | – | – | –
21 | CCOc1ccc2nc(S(N)(=O)=O)sc2c1 [ethoxzolamide] | 0 (inactive) | 0 (inactive) | 0 (inactive) | 0 (inactive) | 0 (inactive) | 0 (inactive) | 0 (inactive) | 1 (active) | 0 (inactive) | 0 (inactive) | 0 (inactive) | 0 (inactive) | 0 (inactive) | 0 (inactive) | 0 (inactive) | – | – | – | –

From the supplement of paper PMC7411054
